An excerpt weighted towards active compounds, which were near 3.2% of everything screened.
H9c2 protect – protects H9c2 cardiomyocytes from peroxide injury; AID 588492; protection from H2O2 cell death, % at 20 µM; H2O2 injury protection, ATPLite, 2 h; hit rate 0.63% among 360,000;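 active = compounds giving at least 50% protection of heart cells from peroxide-induced death in the single-dose screen, raw or plate-pattern-corrected value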;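 note: 0% = DMSO wells with peroxide and 100% = DMSO wells without peroxide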
aDG glyco up – increases alpha dystroglycan glycosylation. Pro5-aDG cells, alpha-DG glycosylation AlphaScreen (IIH6); 0% Pro5, 100% B10-LARGE cell signal. activation, % at 10 µM. hit rate 0.22% among 360,000;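 active = activation of at least 8% versus controls, or a plate z-score of at least 8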;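 note: Pro5 are CHO cells carrying HIG-tagged alpha-DG that lacks glycosylation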
FAS-TE inh – FAS thioesterase (human) inhibition | recombinant FAS-TE, OMFH fluorogenic substrate, fluorescence endpoint | inhibition, % at 15 µM | hit rate 0.67% among 360,000;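 active = compounds whose normalised, plate-corrected inhibition of enzyme fluorescence in the single-dose primary screen is 50% or more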;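 note: 0% = DMSO with enzyme and 100% = substrate without enzyme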
CRFR2-BP ag – CRF-BP/CRF-R2 complex agonism; activation, % at 13.2 µM; hit rate 0.46% among 350,000; HEK293 CRF-R2/CRF-BP, calcium dye fluorescence (FLIPR); percent of saturating CRF peptide response; AID 588473;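 active = activation of at least 50%, plus an integration ratio under a set limit after plate pattern correction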;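 note: plate controls were neutral control wells without compound for no effect and CRF at EC100 for full effect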
CRFR2-BP antag – CRF-BP/CRF-R2 complex antagonism | HEK293 CRF-R2/CRF-BP, CRF-induced calcium fluorescence | inhibition, % at 11.8 µM | hit rate 0.59% among 350,000;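 active = inhibition of the ligand-induced calcium signal above about 50% at the single tested concentration, limit read from the data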
PfGluPho inh – PfG6PD (Plasmodium falciparum) enzyme inhibition | PfGluPho enzyme, NADPH resazurin-diaphorase fluorescence | inhibition, % at 20 µM | AID 504690 | hit rate 0.78% among 350,000;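 active = inhibition reaching at least a set limit at 20 µM in the primary screen, cut at about 59% in these data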;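 note: 0% = DMSO wells with substrate and 100% = DMSO wells lacking glucose-6-phosphate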
Active calls of the source: *; · = no result shown.

SMILES	H9c2 protect	aDG glyco up	FAS-TE inh	CRFR2-BP ag	CRFR2-BP antag	PfGluPho inh
O=C(N/N=C/c1ccc(O)cc1)c1ccc(COc2cc(Cl)ccc2Cl)o1	67.7*	1.0	4.2	45.8	-13.4	-8.8
COc1ccc(C(=O)Nc2cc(-c3ccccc3)nn2-c2ccccc2F)cc1	-1.4	-0.1	17.7	-1.3	10.2	3.6
COCCn1c(SCC(=O)c2ccc3c(c2)OCCO3)nnc1-c1ccco1	8.9	0.2	-5.9	-0.1	97.5*	5.7
O=C(N/N=C/c1cc(Cl)cc([N+](=O)[O-])c1O)C1CC1	8.6	0.0	3.6	-1.6	5.2	-5.1
COc1cc(/C=N\NC(=O)c2cccnc2)ccc1OC(=O)c1ccccc1Cl	55.3*	0.1	3.2	-0.2	1.9	8.9
CCOC(=O)c1[nH]c2cc(OC)c(OC)cc2c1NC(=O)C(C)N1CCN(Cc2ccccc2)CC1 (stereo unspecified)	55.5*	-0.3	-0.3	-2.8	12.2	-13.3
CCN(CC)c1ccc(C(=O)OCC(=O)N(C)Cc2ccccc2)cc1	-10.1	0.0	6.8	-1.1	-9.1	4.0
Cc1ccc(N(Cc2ccc(C(=O)NCCSc3ccccn3)cc2)S(C)(=O)=O)cc1C	34.9	0.1	-7.4	9.3	-5.0	-23.2
CCCCCC1CC(CC(=O)Nc2ccc([N+](=O)[O-])cc2)OC1=O (stereo unspecified)	-2.7	0.0	16.3	-1.6	0.8	-5.4
O=C(CN1CCCCCC1)N/N=C/c1ccc2ccccc2c1	-1.0	0.0	-4.0	0.9	-4.4	-4.9
Nc1nc(-c2ccccc2)c(-c2ccccc2)n1N	-1.7	0.5	-12.7	4.2	-29.9	-16.7
O=C(CCN1N=C(c2ccccc2)CCC1=O)NCC1COc2ccccc2O1 (stereo unspecified)	-0.4	-0.1	-2.8	-1.8	18.1	26.0
CCCCCC(=O)NC(NC(=S)N1CCOCC1)C(Cl)(Cl)Cl (stereo unspecified)	-17.7	-0.2	-1.6	-3.1	-3.0	-6.0
C[C@H]1CN([C@@H](C)CO)C(=O)c2cccc(NC(=O)Nc3ccc(C(F)(F)F)cc3)c2O[C@@H]1CN(C)Cc1ccc(Cl)c(Cl)c1	-24.2	-0.3	77.2*	0.2	-2.7	26.6
CC(C)n1nc(C(=O)OCC(=O)c2c[nH]c3ccccc23)c2ccccc2c1=O	62.4*	-0.2	15.6	0.8	-19.2	8.1
CCOc1ccc2cc(C3CC(c4ccco4)=NN3S(=O)(=O)c3ccccc3)c(Cl)nc2c1 (stereo unspecified)	8.5	-0.3	41.3	1.6	-2.5	14.7
CC(C(=O)NC1CCCC1)N(C(=O)Cn1nnc(-c2ccc(F)cc2)n1)c1ccccc1F (stereo unspecified)	64.0*	-0.2	5.9	-1.1	6.9	-4.7
COc1ccccc1C(=O)NC(CCSC)C(=O)NC1CCCCCC1 (stereo unspecified)	4.3	-0.1	4.6	-0.9	101.3*	-10.6
COc1cccc(C(=O)NNC(=O)c2ccc3ccccc3c2)c1	-2.8	0.1	-3.1	-4.4	9.4	-17.0
CNc1c(NC(=O)c2ccc3c(c2)OCO3)c(=O)oc2ccccc12	-0.1	-0.2	-5.6	0.9	-17.5	-16.9
CCC1(c2ccc(F)cc2)NC(=O)N(CC(=O)c2cc(C)n(C3CC3)c2C)C1=O (stereo unspecified)	-0.9	-0.1	1.7	65.9*	-46.4	6.7
O=c1cc(NCc2ccccc2)nc2n1CCCS2	7.0	-0.1	-11.0	-0.3	-5.4	5.3
Cc1cc(=O)oc2cc(NC(=O)C(C)N3C(=O)C4CCCCC4C3=O)ccc12 (stereo unspecified)	8.7	-0.3	-2.4	0.1	-2.5	5.3
CN(C)CCCNc1ccc(-c2n[nH]c(=O)c3ccccc23)cc1[N+](=O)[O-]	55.1*	0.1	-7.2	0.1	-9.9	14.0
Oc1ccc(-c2nc(-c3ccc(O)c(O)c3)cs2)cc1	53.0*	0.3	-8.0	-1.8	-24.6	37.2
SMILES	H9c2 protect	aDG glyco up	FAS-TE inh	CRFR2-BP ag	CRFR2-BP antag	PfGluPho inh
CCOC(=O)Cc1n[nH]c(=O)c2ccccc12	69.3*	-0.2	-10.4	0.1	-2.1	-4.0
C=CCc1cccc(/C=N/NC(=O)CNc2ccccc2OC)c1O	63.1*	0.5	24.8	-0.6	-9.2	-8.1
CCN(CC)S(=O)(=O)c1cc(C)ccc1SC	2.2	-0.3	-3.0	-0.2	13.8	21.0
O=C(CCc1nc2ccccc2c(=O)[nH]1)N1CCN(c2ccc(F)cc2)CC1	71.5*	-0.1	-9.1	1.5	8.7	-12.1
Cn1c(SCC(=O)Nc2ccc3c(c2)OCCO3)nnc1C(F)(F)F	-3.1	-0.2	-4.6	-0.6	-5.0	-4.8
CCOc1cc(N2CCOCC2)c(OCC)cc1NC(=O)Cc1cccc2ccccc12	-4.7	-0.3	20.2	-1.1	-41.3	89.1*
COCCNC(=O)C1(C)CCCN(Cc2ccc(-n3ccnc3)cc2)C1 (stereo unspecified)	-1.1	-0.1	-5.6	·	·	·
N#Cc1c(C(F)(F)F)cc(-c2cccs2)nc1SCC(=O)O	0.4	0.0	18.2	-1.2	4.5	-51.6
COc1ccc(Cl)c2c1[nH]c1nc(SCc3ccccn3)nnc12	64.1*	1.1	8.6	-0.1	9.4	20.3
COc1ccccc1NC(=O)Nc1ccc(Cl)c(S(=O)(=O)Nc2ccccc2OC)c1	4.7	-0.1	3.6	1.3	-9.2	-0.9
CNC(=O)CN(C1CCCCC1)S(=O)(=O)c1ccc(F)cc1	2.2	-0.1	-8.2	-5.9	55.6*	4.3
Nc1c(C(=O)Nc2ccc(Br)cc2)sc2nc(N3CCOCC3)c3c(c12)CCCC3	-5.0	-0.3	-7.1	-1.1	8.5	11.7
Cc1ccc(Cn2c(C(C)Nc3nc(-c4ccc(F)cc4)cs3)nc3cc(C(=O)NCCCO)ccc32)cc1 (stereo unspecified)	39.8	1.2	24.9	0.4	-0.9	12.3
CC(=O)Nc1ccc(S(=O)(=O)NC(C(=O)O)C(C)O)cc1 (stereo unspecified)	16.7	-0.2	-2.2	-0.3	-2.0	-0.4
CN1CCS/C1=C\C=C1/SC(=S)N(CC(=O)O)C1=O	-7.3	-0.2	-108.3	107.1*	-75.6	-3.5
CC1(C)CC(=O)C(CSC(=O)c2ccccc2)C(=O)C1	-3.2	0.3	-5.2	0.6	-3.1	29.0
COCc1cc(C)nc(SCC(=O)c2ccc(O)c(O)c2)c1C#N	76.1*	-0.1	1.1	-0.4	-5.8	-4.3
Cc1ccc(-c2[nH]c3cc(C(N)=O)ccc3c(=O)c2O)cc1	62.6*	-0.1	-13.3	10.3	2.6	-23.2
O=C(CNC(=O)c1cccc(Br)c1)N/N=C/c1cc(Br)cc(Br)c1O	58.9*	0.1	34.5	0.9	-1.3	-37.6
O=C(Cn1nnc2ccccc2c1=O)NCC1CCC(C(=O)O)CC1 (stereo unspecified)	1.4	-0.3	-1.8	1.1	-2.6	-23.6
CC1CC1c1ccc(/C=C(\C#N)C(=O)Nc2cccc(Cl)c2Cl)o1 (stereo unspecified)	-6.9	-0.3	35.0	58.5*	-75.0	4.8
COc1ccc(CC(=O)N(C)Cc2ccc(Cl)cc2)cc1S(=O)(=O)N1CCOCC1	6.5	-0.1	-3.8	0.4	2.5	3.0

Source: PubChem BioAssay
